In all, about 310,000 compounds went through this assay and about 14,000 (4.5%) showed an effect of 50% or more. The effect is printed as a negative number. The entries come from a sample that favours strong results as a whole.
These compounds were tested against human ether-à-go-go-related gene (hERG) potassium channel (human, UniProt Q12809) (assay: primary screen, population patch clamp on CHO cells stably expressing hERG; higher = less effect of the substance).
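Note: peak tail current of the secondary pulse compared with the same well before compound.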

human ether-à-go-go-related gene (hERG) potassium channel, sequence (Q12809 whole entry, looked up): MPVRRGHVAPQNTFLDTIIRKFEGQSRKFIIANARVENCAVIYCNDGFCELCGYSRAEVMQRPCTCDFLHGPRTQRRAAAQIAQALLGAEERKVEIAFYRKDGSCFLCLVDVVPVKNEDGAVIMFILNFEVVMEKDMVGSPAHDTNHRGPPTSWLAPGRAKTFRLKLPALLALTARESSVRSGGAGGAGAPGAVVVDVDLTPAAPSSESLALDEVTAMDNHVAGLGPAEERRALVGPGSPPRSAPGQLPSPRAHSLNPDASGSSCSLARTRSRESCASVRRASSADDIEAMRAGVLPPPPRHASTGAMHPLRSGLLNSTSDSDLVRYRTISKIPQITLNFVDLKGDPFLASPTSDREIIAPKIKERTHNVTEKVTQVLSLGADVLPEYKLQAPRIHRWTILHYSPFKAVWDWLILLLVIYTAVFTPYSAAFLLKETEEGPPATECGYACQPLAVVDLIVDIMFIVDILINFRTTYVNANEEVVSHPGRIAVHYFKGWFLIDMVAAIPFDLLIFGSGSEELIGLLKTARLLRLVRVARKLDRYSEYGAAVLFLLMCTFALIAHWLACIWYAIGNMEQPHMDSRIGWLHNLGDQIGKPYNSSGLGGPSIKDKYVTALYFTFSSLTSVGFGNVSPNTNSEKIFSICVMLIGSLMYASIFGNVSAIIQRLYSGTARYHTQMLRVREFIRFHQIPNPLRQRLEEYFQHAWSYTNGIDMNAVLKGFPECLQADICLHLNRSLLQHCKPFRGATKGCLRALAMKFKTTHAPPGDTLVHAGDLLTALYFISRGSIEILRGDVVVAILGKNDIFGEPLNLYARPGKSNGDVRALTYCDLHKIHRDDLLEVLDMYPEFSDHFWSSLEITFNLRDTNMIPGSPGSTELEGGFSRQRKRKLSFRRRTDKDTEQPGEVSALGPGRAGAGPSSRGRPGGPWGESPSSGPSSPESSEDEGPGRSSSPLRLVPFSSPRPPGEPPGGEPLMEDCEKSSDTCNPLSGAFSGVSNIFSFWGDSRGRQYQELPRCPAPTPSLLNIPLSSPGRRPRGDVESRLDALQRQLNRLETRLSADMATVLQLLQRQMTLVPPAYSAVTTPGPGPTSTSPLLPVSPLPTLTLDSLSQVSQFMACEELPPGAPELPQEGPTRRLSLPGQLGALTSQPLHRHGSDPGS

How did the “hERG current change (%, negative = inhibition) at 10uM” value turn out when `COc1ccc(C2C(=O)N(C3CCCCC3)CC(=O)N2C2CCCCC2)cc1` (stereo not shown) was run?
Its value is -51.7%.

Which “hERG current change (%, negative = inhibition) at 10uM” value does the source give for `CC(C(=O)N1c2ccc(F)cc2CCC1C)N1C(=O)c2ccccc2C1=O` (stereo not shown) here?
The value was 2.72%.

`COc1cccc(CNCCO)c1OCc1ccc(Cl)cc1.Cl` was tested. Which “hERG current change (%, negative = inhibition) at 10uM” value did it give?
The value was -18%.

`COc1ccc(S(=O)(=O)N(C)CC(=O)N2CCC(C)CC2)cc1Cl` was tested. Which “hERG current change (%, negative = inhibition) at 10uM” value did it give?
The value was -0.646%.

For `CC(=O)C(Sc1ccc2nnc(-c3ccc(F)cc3)n2n1)C(C)=O`, which “hERG current change (%, negative = inhibition) at 10uM” value is on record?
The value was 8.13%.

With `COC(=O)C(NC(=O)c1ccccc1)=C(C)C` as the compound, how does the “hERG current change (%, negative = inhibition) at 10uM” value read?
The value was 0.816%.

`COc1ccc(S(=O)(=O)N2CCN(Cc3cccc(F)c3)CC2)cc1` was tested. Which “hERG current change (%, negative = inhibition) at 10uM” value did it give?
The value was -3.34%.

`COC(=O)CSC1=C(C#N)C(c2cccc(F)c2)CC(=O)N1` (stereo not shown) was tested. Which “hERG current change (%, negative = inhibition) at 10uM” value did it give?
The value was 9.97%.

With `O=C(c1ccc(F)cc1)C1CCN(C(=S)Nc2ccccc2Cl)CC1` as the compound, how does the “hERG current change (%, negative = inhibition) at 10uM” value read?
The value was 0.35%.

`Cc1cc2c(c(=O)n1CCN(C)C)C(c1ccccc1Br)C(C#N)=C(N)O2` (stereo not shown) was tested. Which “hERG current change (%, negative = inhibition) at 10uM” value did it give?
The value was -26.1%.

`COCc1c(C(=O)OCC(=O)NCCc2ccc(S(N)(=O)=O)cc2)oc2ccccc12` was tested. Which “hERG current change (%, negative = inhibition) at 10uM” value did it give?
Its value is -0.489%.

`N#Cc1ccc(CN2CCN(C(=O)c3cc(C4CC4)nn3-c3ccccc3)CC2)cc1` was tested. Which “hERG current change (%, negative = inhibition) at 10uM” value did it give?
Its value is -57.2%.

With `COc1ccc(C(CNC(=O)c2ccc(NS(=O)(=O)c3ccc(F)c(C)c3)cc2)N(C)C)cc1` (stereo not shown) as the compound, how does the “hERG current change (%, negative = inhibition) at 10uM” value read?
The value was -25.8%.

Which “hERG current change (%, negative = inhibition) at 10uM” value does the source give for `CCCCCOC(=O)c1ccc(N2C(=O)C3C4C=CC(C4)C3C2=O)cc1` (stereo not shown) here?
The value was -6.84%.

How did the “hERG current change (%, negative = inhibition) at 10uM” value turn out when `O=C(c1ccccc1)c1cccn1CC(=O)N1CCN(c2ccccc2)CC1` was run?
Its value is -9.33%.

With `CCOc1ccccc1NC(=O)C1C2CCC3C(CCC21)C3(Cl)Cl` (stereo not shown) as the compound, how does the “hERG current change (%, negative = inhibition) at 10uM” value read?
Its value is -13.4%.

Which “hERG current change (%, negative = inhibition) at 10uM” value does the source give for `Cc1cccn2c(CN3CCCN(C=O)CC3)c(C(=O)N(C)CCc3ccccc3)nc12` here?
Its value is 26.6%.

`Cc1nc2nc(-c3ccccc3)cc(=O)n2[nH]1` was tested. Which “hERG current change (%, negative = inhibition) at 10uM” value did it give?
Its value is 11.8%.

Which “hERG current change (%, negative = inhibition) at 10uM” value does the source give for `CCOC(=O)C1CCCN(CC(O)COc2ccc(OC)cc2C(C)(C)C)C1` (stereo not shown) here?
Its value is -61.4%.

Which “hERG current change (%, negative = inhibition) at 10uM” value does the source give for `Cc1ccc(C)c(NC(=O)C2CCCN2C(=O)OC(C)(C)C)c1` (stereo not shown) here?
The value was 1.04%.

For `COC(=O)c1cc(S(=O)(=O)N2CCN(c3ccc(F)cc3)CC2)c[nH]1`, which “hERG current change (%, negative = inhibition) at 10uM” value is on record?
Its value is 16.9%.

For `Fc1ccccc1N1CCN(CC2CCCCC2)CC1`, which “hERG current change (%, negative = inhibition) at 10uM” value is on record?
Its value is -1.99%.

Which “hERG current change (%, negative = inhibition) at 10uM” value does the source give for `O=C(COC(=O)C1CCN(S(=O)(=O)c2cccs2)CC1)NCc1ccccc1` here?
The value was -23.6%.

Which “hERG current change (%, negative = inhibition) at 10uM” value does the source give for `CC(C)NC(=O)C1CCN(C2CCN(Cc3nc4ccccc4s3)CC2)CC1` here?
The value was -65.2%.

Which “hERG current change (%, negative = inhibition) at 10uM” value does the source give for `CCCCNC(=O)CSc1nc2ccc(N3CCOCC3)cc2c(=O)n1CCc1ccccc1` here?
The value was -19.3%.

With `CN(C)S(=O)(=O)N1CCC(Oc2cccc(C(=O)NC3CCOC3)c2)CC1` (stereo not shown) as the compound, how does the “hERG current change (%, negative = inhibition) at 10uM” value read?
Its value is 2.63%.

How did the “hERG current change (%, negative = inhibition) at 10uM” value turn out when `COc1ccc(N(C(=O)/C=C/c2ccccc2)C2=CC3CCC(C2)N3C)cc1.Cl` (stereo not shown) was run?
Its value is -74.6%.

With `Cc1ccc2oc(C(=O)NCCC3CCCCO3)c(C)c2c1` (stereo not shown) as the compound, how does the “hERG current change (%, negative = inhibition) at 10uM” value read?
Its value is -11.5%.

For `Cc1cc(C)c2nc(-c3cccnc3)cc(C(=O)NC(C)c3cnn(C)c3C)c2c1` (stereo not shown), which “hERG current change (%, negative = inhibition) at 10uM” value is on record?
The value was -30.6%.

Which “hERG current change (%, negative = inhibition) at 10uM” value does the source give for `CCc1nc(N[C@@H](Cc2c[nH]c3ccccc23)C(=O)O)c2oc3ccccc3c2n1` here?
Its value is 8.39%.

For `COc1ccc(OC)c(/C=N/NC(=O)Cc2nc3ccccc3[nH]2)c1`, which “hERG current change (%, negative = inhibition) at 10uM” value is on record?
The value was 5.63%.

For `COC(=O)c1ccccc1NC(=O)c1ccc(COc2cccc3ccccc23)o1`, which “hERG current change (%, negative = inhibition) at 10uM” value is on record?
The value was 0.342%.

Which “hERG current change (%, negative = inhibition) at 10uM” value does the source give for `Cc1nc(N2CCN(C(=O)CCC(=O)O)CC2)c2c(C)c(C)sc2n1` here?
Its value is -1.2%.

Which “hERG current change (%, negative = inhibition) at 10uM” value does the source give for `CCN1CCN(CCc2nc3cc(NC(=O)COc4ccc(Cl)cc4)ccc3n2C)CC1` here?
The value was -67.6%.

How did the “hERG current change (%, negative = inhibition) at 10uM” value turn out when `CSc1ccccc1NC(=O)Cn1ccsc1=N` was run?
The value was 33.3%.

`COc1ccc(C(=O)NNC(=O)CN2CCC(n3nnc4cc(F)ccc43)CC2)cc1` was tested. Which “hERG current change (%, negative = inhibition) at 10uM” value did it give?
The value was -18.4%.

`Cc1ccc(CN2CCN(C(=O)CCN3C(=O)c4ccccc4C3=O)CC2)cc1` was tested. Which “hERG current change (%, negative = inhibition) at 10uM” value did it give?
Its value is -55.4%.

For `Cn1ncc([N+](=O)[O-])c1C(=O)N/N=C/c1ccc(F)cc1`, which “hERG current change (%, negative = inhibition) at 10uM” value is on record?
The value was -9.05%.

Which “hERG current change (%, negative = inhibition) at 10uM” value does the source give for `C[C@H](NC(=O)N1CCn2c1nc1ccccc12)C(=O)NCc1ccco1` here?
Its value is -10.6%.

For `O=C(c1cccn2c(=O)c3cc(Cl)ccc3nc12)N1CCOCC1`, which “hERG current change (%, negative = inhibition) at 10uM” value is on record?
Its value is -52.9%.

For `CNC(=O)c1cc2c(=O)n3cc(C)ccc3nc2n(C(C)C)c1=N`, which “hERG current change (%, negative = inhibition) at 10uM” value is on record?
The value was -77.1%.

`CCN(CC)CCC(c1ccc2c(c1)OCO2)c1c(OC)cc(OC)c2ccc(=O)oc12` (stereo not shown) was tested. Which “hERG current change (%, negative = inhibition) at 10uM” value did it give?
The value was -46.2%.

Which “hERG current change (%, negative = inhibition) at 10uM” value does the source give for `CC(OC(=O)c1ccc(NS(=O)(=O)c2ccc3[nH]c(=O)[nH]c3c2)cc1)C(N)=O` (stereo not shown) here?
The value was 18.1%.

Source: publication PMC4336329 (PLoS ONE, 2015)
